High-throughput results as filed in PubChem BioAssay.
HT1080NT lethal: kills 2HG-producing HT-1080-NT fibrosarcoma cells. HT-1080-NT fibrosarcoma viability, CellTiter-Glo ATP luminescence, 48 h. Potency, µM (titrated, usually from 46.1 µM), inactives show top-dose activity, negative = less viability, most hits filed as cytotoxic. 360,000 compounds, 1.6% hits. AID 686970;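 note: NT is the 2HG producing partner of a matched IDH1 knockdown line; potency is the fitted concentration of half-maximal effect; 0% = DMSO-treated cells and -100% = media-only wells without cells; nearly all actives have a fitted effect of over 55% in size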
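HT-1080-NT; 750 cells/well; 5% FBS RPMI; 48 h compound, 37 degrees C; CellTiter-Glo luminescence; curve fitting and curve-class assignment.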
TDP1 cell noCPT: qHTS for Inhibitors of human tyrosyl-DNA phosphodiesterase 1 (TDP1): qHTS in cells in absence of CPT | DT40 Tdp1-/- hTDP1 cells, no CPT, ATP luminescence, 48 h | Potency, µM (doses to about 46.2 µM), without a hit: at the top dose activity change, negative = growth inhibition, actives largely listed as inhibitors | 420,000 compounds, 15% hits | AID 686978, 2013; note: potency is the fitted concentration of half-maximal effect; nearly all actives have a fitted effect of over 55% in size
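Seeded 400 DT40-hTDP1 cells/well (vehicle DMSO, no 20 nM CPT); pinned compounds; ≥48 hr at 37 °C; CellTiter-Glo luminescence as viability measure.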
IL-1B inflam inh: blocks inflammasome-driven IL-1 beta release; THP-1 LPS/ATP IL-1B secretion, AlphaLISA, 16 h; hits give low values; activity change, % at 57.5 µM; 360,000 compounds, 4.7% hits; AID 743279; in the data active = activity change below about -50%; inconclusive = mostly about -30% to -49%
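Secreted IL-1B measured by AlphaLISA bead assay after 16 h compound exposure of THP-1 cells; compounds (final up to 57.5 uM) added 1 h before LPS (250 ng/mL) and ATP (1.25 mM) stimulation; lower signal means less secretion.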
TDP1 cell CPT: growth inhibition of DT40 Tdp1-/-;hTDP1 cells with camptothecin (screen for TDP1 inhibitors); chicken DT40 Tdp1-/-;hTDP1 cells + 20 nM CPT, ATP luminescence, 48 h; Potency, µM (doses to about 46.2 µM), without a hit: at the top dose activity change, negative = growth inhibition, actives largely listed as inhibitors; 420,000 compounds, 12% hits; AID 686979; note: potency is the fitted concentration of half-maximal effect; nearly all actives have a fitted effect of over 55% in size
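Cell growth measured by CellTiter-Glo luminescence after a minimum 48 h, 37 C compound exposure with 20 nM CPT in Tdp1-knockout DT40 cells stably expressing hTDP1, seeded 400/well; qHTS titration format.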
HT1080 IDH1KD tx: kills HT-1080 cells with IDH1 knockdown; HT-1080 IDH1 knockdown viability, ATP luminescence, 48 h; Potency, µM (doses to about 46.1 µM), without a hit: at the top dose activity, negative = toxicity, most hits filed as cytotoxic; 360,000 compounds, 2% hits; AID 686971;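 note: potency is the fitted concentration of half-maximal effect; 0% = DMSO wells and -100% = cell-free medium wells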
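CellTiter-Glo luminescence after 48 h compound exposure at 37 degrees C of IDH1-knockdown HT-1080 cells in 5% FBS RPMI. %Activity scaled between DMSO wells and cell-free media wells, with curves fitted and assigned curve classes.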
* hit, by the source's call; i = inactive; u = inconclusive; x = no result shown; + = active, no number; [ ] = dose if it differs, or a comment. Only some compounds are listed: those with a hit (about 19% of all), similar ones and a draw of the others. Unless noted, calls come from the whole dose curve; as a rule, active = well fitted curve in the direction sought with a large enough effect; inconclusive = small, poorly fitted or top-dose-only effect, or another doubt; inactive = no such curve, though single readings can be large; an effect the other way counts as inactive or inconclusive. Unless noted, % is set by controls: 0 for no effect and ±100 for the full control effect.

SMILES	HT1080NT lethal	TDP1 cell noCPT	IL-1B inflam inh	TDP1 cell CPT	HT1080 IDH1KD tx
COCCn1nc2cc(C(=O)NCC34CC5CC(CC(C5)C3)C4)ccc2c1OC	11.0%	u	14.9	-24.7%	0.2%
c1ccc(-c2cc3n(c2)CCc2ccccc2-3)cc1	-22.4%	u	u	-18.2%	-14.0%
COc1cc(CNC23CC4CC(CC(C4)C2)C3)ccc1OCc1ccccc1	-14.9%	20.6µM*	-16.9	29.1µM*	-4.8%
O=C(NCc1cccs1)C1C(=O)Nc2ccccc2C(=O)N1Cc1ccccc1 (stereo not given)	-0.6%	19.6%	6.9	14.6%	-2.4%
COc1ccc(CCN(C)CC(O)COC(c2ccc(F)cc2)c2ccc(F)cc2)cc1OC (stereo not given)	23.1µM*	u	-92.3*	16.4µM*	u
COc1cc(OC)cc(-c2nnc(SCc3cccnc3)o2)c1	10.5%	-24.5%	-8.9	25.9µM*	17.9%
COC(=O)c1[nH]c2c(c1C)C(=O)CC(c1ccccc1)C2 (stereo not given)	0.447µM*	1.3µM*	45.0	1.3µM*	u
C(=C\c1ccccc1)/CN1CCN(C(c2ccccc2)c2nnnn2Cc2ccccc2)CC1 (stereo not given)	u	u	0.0	29.1µM*	u
COc1ccc(Cl)cc1NS(=O)(=O)c1cc(-c2cc(C)no2)ccc1C	x	7.31µM*	x	6.51µM*	x
CCC(c1nnnn1Cc1ccccc1)N1CCN(C/C=C/c2ccccc2)CC1 (stereo not given)	-29.3%	14.6µM*	-7.9	u	u
COc1ccc(OC)c(N(CC(=O)NCCSCc2ccco2)S(=O)(=O)c2ccccc2)c1	0.7%	14.6µM*	4.4	u	-0.7%
C=CC[C@@H](CC(=O)NCCO)C(=O)N[C@H](COC(=O)[C@@H](CC=C)Cc1ccc(F)cc1)Cc1c[nH]c2ccccc12	-0.1%	u	-11.3	u	-1.5%
CC(CCc1ccccc1)NC(=O)COC(=O)C(CCC(N)=O)NC(=O)c1ccc(F)cc1 (stereo not given)	20.0%	-1.8%	1.8	1.0%	-2.6%
CCOC(=O)c1sc(C)c2c1NC(c1ccc(N(C)C)cc1)NC2=O (stereo not given)	-3.3%	u	-17.3	u	-14.0%
Fc1cccc(CN2CCN(c3nc4nonc4nc3NC3CC3)CC2)c1	6.8%	23.1µM*	12.1	-25.8%	2.9%
O=[N+]([O-])c1ccc(NCc2ccccc2N2CCC(CO)CC2)nc1	9.3%	u	-5.9	u	-6.2%
Cc1noc(/C=C/c2cccs2)c1S(=O)(=O)N1CCC(C(=O)NCCCN2CCC(C)CC2)CC1	12.2%	u	-16.2	u	-22.3%
CCOc1ccc(Nc2ccnc3cc(Cl)ccc23)cc1	u	u	-24.7	u	u
O=C(CN1c2ccccc2Sc2ccccc21)N/N=C/c1ccccc1	-13.6%	u	-5.3	u	-3.8%
COc1ccc(/C=C/C(=O)c2c(O)c(OC)c3occc3c2OC)cc1OC	17.8µM*	10µM*	x	11.2µM*	11.2µM*
Cc1nc(-c2ccc(F)cc2)sc1CCNC(=O)c1ccc(C(C)(C)C)cc1	x	16.4µM*	x	14.6µM*	x
CCOC(=O)c1cc(-c2ccc(OC)cc2)n(CCC(=O)Nc2cccc(C)c2C)c1C	x	u	x	-29.4%	x
Cc1nc(-c2ccc(F)cc2)sc1CCNC(=O)c1ccccc1	x	23.1µM*	x	14.6µM*	x
COc1cccc(N2CCN(C(=S)Nc3cc(C)cc(C)c3)CC2)c1	-5.6%	6.51µM*	8.3	6.51µM*	-6.6%
N[C@H](C(=O)O)C1C(C(=O)O)C1C(=O)O (stereo not given in full)	x	0.6%	x	1.7%	x
SMILES	HT1080NT lethal	TDP1 cell noCPT	IL-1B inflam inh	TDP1 cell CPT	HT1080 IDH1KD tx
COc1cccc(-c2ccc(NC(=O)C3CCCN(Cc4cccc(C)n4)C3)cc2)c1 (stereo not given)	u	23.1µM*	-11.2	u	u
NS(=O)(=O)c1ccc(CNC(=S)NCc2ccc(F)cc2)cc1	9.0%	7.9%	+	9.6%	-0.4%
CC1CCN(CCCCOc2ccc(C(C)(C)C)cc2)CC1	-24.3%	u	u	23.1µM*	-25.0%
Cc1cccc(CS(=O)(=O)Cc2ccc(C(=O)NC3CCCCCC3)o2)c1	0.0%	u	-5.6	u	2.5%
COc1ccc(/C=N/NC(=O)c2ccc3ccccc3c2)cc1OS(=O)(=O)c1ccc(NC(C)=O)cc1	6.31µM*	3.66µM*	-12.5	4.61µM*	u
CCN(CC)C(=O)C1=C(C)N(Cc2ccccc2)C(=O)C(CC(=O)NCC2CCCCC2)C1 (stereo not given)	8.3%	u	-21.7	u	-0.1%
O=C(Nc1cccc(C(F)(F)F)c1)c1cc2ncc(Br)cn2n1	15.7%	-2.4%	9.8	-27.6%	2.0%
CC1CCCN(C(=O)N2c3ccccc3Sc3ccccc32)C1 (stereo not given)	u	13µM*	-1.1	u	10µM*
Cc1ccc(/C=C2/C(=O)ON=C2c2ccccc2)o1	-4.3%	14.6µM*	-11.8	20.6µM*	-0.2%
C/C(=N/NC(=O)CN1CCN(S(=O)(=O)c2ccc(C)cc2)CC1)c1ccco1	u	0.3%	58.5	-0.9%	-1.2%
O=c1[nH]c(=O)n(Cc2ccco2)c2c1C(C(F)(F)F)(C(F)(F)F)N=C(c1ccc(F)cc1)N2	u	6.51µM*	-67.7*	11.6µM*	u
CCOc1ccccc1NC(=O)Nc1ccc2c(c1)OCO2	-13.0%	2.2%	u	u	-14.2%
C[C@@H]1CCC[C@H](C)N1Cc1nc(Cc2ccccc2Cl)no1	10.8%	u	22.6	14.6µM*	-0.3%
O=C(CCCCCCCC(=O)N1CCCC1)N1CCCC1	1.3%	-20.0%	31.3	1.3%	2.4%
CCN(C(=O)COC(=O)/C=C/c1cnc2ccccc2n1)c1ccccc1	8.6%	3.4%	-12.5	-24.9%	0.1%
O=S(=O)(c1ccccc1)N1CCC2(CCN(Cc3ccccc3)CC2)CC1	x	-8.6%	x	12.6%	x
Cc1ccc(S(=O)(=O)N2CCN(c3nc(-c4cccs4)nc4cccnc34)CC2)cc1	x	u	x	10µM*	x
O=C1NC[C@@H](c2ccccc2)OC(=O)[C@@H](Cc2ccc(F)cc2)CC/C=C/C[C@@H]1CC(=O)N(CCO)Cc1ccccc1	-21.5%	14.6µM*	u	16.4µM*	x
Cc1ccc(/C=N/NC(=O)c2cccc3ccccc23)o1	u	8.2µM*	-2.8	13µM*	u
